The structures appear in SMILES notation. About 14,000 (4.5%) of roughly 310,000 compounds showed an effect of 50% or more. Effects have a minus sign here. This excerpt belongs to a sample that is enriched for strong results.
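Also: peak tail current of the secondary pulse compared with the same well before compound.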

The assay deals with human ether-à-go-go-related gene (hERG) potassium channel (human, UniProt Q12809). The experiment in a line: primary screen, population patch clamp on CHO cells stably expressing hERG; higher = less effect of the substance.
Sequence of human ether-à-go-go-related gene (hERG) potassium channel (Q12809 whole entry, looked up): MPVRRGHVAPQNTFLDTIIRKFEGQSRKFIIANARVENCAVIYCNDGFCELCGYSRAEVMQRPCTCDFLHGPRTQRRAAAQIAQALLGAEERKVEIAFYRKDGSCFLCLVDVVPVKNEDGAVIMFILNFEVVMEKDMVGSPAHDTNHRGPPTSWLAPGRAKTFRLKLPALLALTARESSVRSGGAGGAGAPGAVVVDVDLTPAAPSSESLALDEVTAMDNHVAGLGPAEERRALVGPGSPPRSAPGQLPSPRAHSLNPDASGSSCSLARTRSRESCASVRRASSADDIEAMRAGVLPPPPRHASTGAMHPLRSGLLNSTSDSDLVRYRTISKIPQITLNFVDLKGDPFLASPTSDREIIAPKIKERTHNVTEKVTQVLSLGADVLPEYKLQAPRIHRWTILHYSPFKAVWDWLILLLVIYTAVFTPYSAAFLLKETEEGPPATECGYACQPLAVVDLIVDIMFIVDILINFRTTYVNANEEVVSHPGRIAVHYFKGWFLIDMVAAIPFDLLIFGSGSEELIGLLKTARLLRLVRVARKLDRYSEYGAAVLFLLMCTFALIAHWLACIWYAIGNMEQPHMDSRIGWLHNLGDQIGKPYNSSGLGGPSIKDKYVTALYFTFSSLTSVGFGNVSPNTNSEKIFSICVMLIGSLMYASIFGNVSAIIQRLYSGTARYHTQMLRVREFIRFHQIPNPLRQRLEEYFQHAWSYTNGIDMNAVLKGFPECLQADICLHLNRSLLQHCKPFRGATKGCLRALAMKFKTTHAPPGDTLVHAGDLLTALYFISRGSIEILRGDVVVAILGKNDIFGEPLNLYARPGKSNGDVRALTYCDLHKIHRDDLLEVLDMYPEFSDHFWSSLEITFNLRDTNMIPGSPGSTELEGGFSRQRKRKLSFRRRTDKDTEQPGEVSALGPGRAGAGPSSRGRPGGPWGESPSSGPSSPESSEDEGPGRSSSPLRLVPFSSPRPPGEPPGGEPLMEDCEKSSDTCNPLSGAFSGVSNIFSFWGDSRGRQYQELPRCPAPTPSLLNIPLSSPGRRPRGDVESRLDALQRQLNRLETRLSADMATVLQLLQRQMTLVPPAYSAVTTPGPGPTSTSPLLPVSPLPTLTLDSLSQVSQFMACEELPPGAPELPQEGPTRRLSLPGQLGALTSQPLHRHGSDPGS
Turning to `CC[C@@H](C)C(NC(=O)OC(C)(C)C)c1cn([C@@H](Cc2cc3ccccc3[nH]2)C(=O)N2CCN(C(=O)OC(C)(C)C)CC2)nn1` (stereo partly shown), the “hERG current change (%, negative = inhibition) at 10uM” value worked out at -13.4%. The result for `CCOc1cc(/C=N/n2cnnc2)ccc1OS(=O)(=O)c1ccccc1` reads -57.7%; that for `N/C(=N\OC(=O)CCc1ccccc1)c1cccc(Br)c1`, 1.33%. With `CCOc1ncccc1C(=O)NNC(=O)c1cccc(S(=O)(=O)Nc2ccc(OC)cc2)c1` the figure was 6.87%; with `CC(=O)c1ccc(NS(=O)(=O)c2cccc(C)c2)cc1`, -1.86%; with `COCCN1Cc2cccc(C(=O)Nc3ccc(S(=O)(=O)N4CCOCC4)cc3)c2C1=O`, 27.3%. With `c1ccc(-c2noc(-c3ccccc3-c3ccccc3)n2)cc1` the figure was 5.26%. Take `Cc1cc(C)c(C(=O)CSc2n[nH]c(=O)n2C2CC2)cc1C`: the “hERG current change (%, negative = inhibition) at 10uM” value is listed as -9.54%. Consider `Cn1c(-c2ccc3c(c2)OCO3)cnc1NCc1ccccc1.O=C(O)C(=O)O`, for which the “hERG current change (%, negative = inhibition) at 10uM” value was -60%. The result for `Cc1c(CN(C)C(=O)c2ccc(Br)o2)cnn1C` reads -7.89%. The result for `CN1CCC(=O)N([C@H](CN=[N+]=[N-])Cc2ccccc2)CC1` reads 17.9%.

On to `CC1(C)CC(=O)C=C(Nc2ccc([N+](=O)[O-])cc2)C1`, for which the “hERG current change (%, negative = inhibition) at 10uM” value was found to be -16.6%. With `COc1ccc2cc(Br)ccc2c1CC(=O)N(C)C` the figure was 10.7%. The result for `COc1cc(C(=O)N2CCN(C(=O)c3ccccc3)CC2)cc(OC)c1OC` reads 8.49%; that for `O=C(c1ccc(Cl)cc1)C(CN1CCCC1)c1ccccc1` (stereo not shown), -10.3%. As to `CSc1ccccc1C(=O)NC1CCCN(Cc2ccccc2F)C1` (stereo not shown), the “hERG current change (%, negative = inhibition) at 10uM” value is -11.5%.

With `F[B-](F)(F)F.OCCC[NH+]=c1cc(-c2ccccc2)oc2ccc(Cl)cc12`, the “hERG current change (%, negative = inhibition) at 10uM” value was -79.1%.

Turning to `COc1ccccc1N1CCN(C(=O)c2cccc(N3C(=O)C4C5C=CC(C5)C4C3=O)c2)CC1` (stereo not shown), the “hERG current change (%, negative = inhibition) at 10uM” value is listed as 5.22%. The result for `COc1cccc(NC(=O)C(Cc2ccccc2)n2cccc2)c1` (stereo not shown) reads -17%; that for `CCOC(=O)Nc1ccc2c(c1)N(C(=O)CCN(CC)CC)c1ccccc1CC2`, -50.3%; that for `COc1ccc(-c2csc(NC(=O)c3ccc(OCC(=O)N4CCOCC4)c(OC)c3)n2)cc1OC`, -27.6%. The result for `Cc1ccc(-c2nc(CS(=O)(=O)CC(=O)NCc3cccc(F)c3)c(C)o2)cc1` reads 9.53%; that for `Br.CC(C)(C)C(=O)Cn1c(NCCCO)nc2ccccc21`, -7.81%.

As for `CC(C)COC(=O)Nc1ccccc1C(=O)N1CCOCC1`, the “hERG current change (%, negative = inhibition) at 10uM” value is 9.75%. Regarding `CCCN1CCC(Oc2cccc(C(=O)NCCc3ccccc3)c2)CC1`, the “hERG current change (%, negative = inhibition) at 10uM” value is listed as -66%. On to `CCN(CC)CCn1c2c(c(SCC(=O)Nc3ccc(C)c(F)c3)nc1=O)CCC2`, for which the “hERG current change (%, negative = inhibition) at 10uM” value is given as -63.8%.

`Cc1ccccc1-n1c(SCC(=O)N(C)C2CCS(=O)(=O)C2)nc2ccccc2c1=O` (stereo not shown): the “hERG current change (%, negative = inhibition) at 10uM” value is recorded as 11.6%. Take `COc1cnn(-c2ccc(C)cc2)c(=O)c1SCc1ccccc1`: the “hERG current change (%, negative = inhibition) at 10uM” value is -20.9%. With `O=C(c1ccc(F)cc1)N1CCN(S(=O)(=O)c2ccc(Br)cc2)CC1` the figure was -5.63%; with `O=C(c1nn(Cc2ccccc2)c(=O)c2ccccc12)N1CCc2ccccc2C1`, -29%.

Take `COCC(C)N=C1NN=C(c2cccs2)C(CC(=O)O)S1` (stereo not shown): the “hERG current change (%, negative = inhibition) at 10uM” value is reported as 20%. Consider `O=Cc1ccccc1-c1cn(CN2C(=O)c3ccccc3C2=O)nn1`, for which the “hERG current change (%, negative = inhibition) at 10uM” value is 3.42%. In the case of `O=C1CC2(CCN(C(=O)COc3ccccc3)CC2)Oc2ccccc21`, the “hERG current change (%, negative = inhibition) at 10uM” value is on record as -67.4%. With `CCOCCCNC(=O)CN1CCN(S(=O)(=O)c2ccc3c(c2)CCC3)CC1`, the “hERG current change (%, negative = inhibition) at 10uM” value is 3.99%. Turning to `COc1ccc(N(CC(=O)Nc2ccc(C(N)=O)cc2)S(=O)(=O)c2ccc(C)c([N+](=O)[O-])c2)cc1`, the “hERG current change (%, negative = inhibition) at 10uM” value is recorded as 24%. In the case of `Cc1cc(-c2ccc(C)c(S(=O)(=O)NCC3CCN(Cc4ccccc4F)CC3)c2)on1`, the “hERG current change (%, negative = inhibition) at 10uM” value is -52.8%. The result for `Cc1ccc2nc(-c3ccccc3)nc(SC(C)C(=O)NCc3cccs3)c2c1` (stereo not shown) reads 11.7%. With `CCOC(=O)c1cc(-c2ccc(OC)cc2)n(CCC(=O)NCCN2CCC(C)CC2)c1C` the figure was -52.4%. With `CC(=O)Nc1ccc(S(=O)(=O)N2CCCN(S(=O)(=O)c3ccc(NC(C)=O)cc3)CC2)cc1`, the “hERG current change (%, negative = inhibition) at 10uM” value is -0.406%. The result for `CCOc1cc(C(=S)N2CCCCC2)ccc1OCC(=O)NCc1ccccc1` reads -31.2%.

As for `COC(=O)c1ccc(CSc2ccc3nnc(-c4ccc(OC)c(OC)c4)n3n2)o1`, the “hERG current change (%, negative = inhibition) at 10uM” value is given as -15.1%. With `O=C(CCN1C(=O)COc2ccccc21)N1CCN(c2ccccn2)CC1` the figure was -69.3%; with `Cc1ccc(CN2CCN(Cc3cccn3-c3ccccn3)CC2CCO)o1` (stereo not shown), -66.1%.

On to `CN(CC(=O)Nc1ccccc1Cl)C(=O)c1cc(C2CC2)nn1-c1ccccc1`, for which the “hERG current change (%, negative = inhibition) at 10uM” value is -18.1%. With `O=C(NCCN1CCOCC1)c1cccc(S(=O)(=O)Nc2ccc(F)cc2)c1` the figure was -5.27%; with `CC(C)Cc1ccc(C(C)C(N)=NCCc2ccccc2)cc1.Cl` (stereo not shown), -67.5%; with `Oc1ccc(Cc2ncc(C(F)(F)F)cc2Cl)cc1`, -15.4%. With `CCCN=C(C)c1c(-c2ccccc2)[nH]n(-c2nc3ccccc3s2)c1=O` the figure was -7.79%; with `O=C(c1ccccc1)c1cc([N+](=O)[O-])ccc1N1CCCC1`, -12%; with `O=C1OC(CCl)CN1Cc1c(Cl)cccc1Cl` (stereo not shown), -0.492%. With `Cc1oc(-c2cccc(Cl)c2)nc1CS(=O)(=O)CC(=O)NCc1ccco1` the figure was -28.2%.

Turning to `O=C(CCN1C(=O)/C(=C/c2ccc(Cl)cc2)SC1=S)NCCCn1ccnc1`, the “hERG current change (%, negative = inhibition) at 10uM” value is -23.4%. With `N#Cc1ccsc1NC(=O)C1CCN(C(=O)c2ccc(Cl)cc2)CC1` the figure was -73.2%; with `Cc1ccc(NC(=O)c2ccc(Br)o2)cc1S(=O)(=O)N(C)C`, -54.7%. `CC(C)CCNC(=S)Nc1ccc2nc3n(c(=O)c2c1)CCCCC3`: the “hERG current change (%, negative = inhibition) at 10uM” value is reported as -46.2%. `CN(C)N=Nc1ccc(S(=O)(=O)N2CCSC2C(=O)O)cc1` (stereo not shown): the “hERG current change (%, negative = inhibition) at 10uM” value is 2.21%. Turning to `CCN(c1ccccc1)S(=O)(=O)c1ccc(Oc2ccc(-n3ccnc3)cc2)nc1`, the “hERG current change (%, negative = inhibition) at 10uM” value is on record as -77.4%. The result for `CN(CC(=O)Nc1ccc(Cl)c(S(=O)(=O)N2CCOCC2)c1)C(=O)c1cccs1` reads -44.2%; that for `CC(C)S(=O)(=O)c1cnc(N2CCOCC2)nc1N`, 11.4%; that for `Cc1ccc(NS(=O)(=O)c2cccc(C(=O)N3CCN(C(=O)c4ccco4)CC3)c2)cc1`, -36.8%. Regarding `CCOC(=O)c1cnc2ccccc2c1Nc1cccc(C(=O)O)c1.Cl`, the “hERG current change (%, negative = inhibition) at 10uM” value is on record as 15.3%.

Values taken from PMC4336329 (PLoS ONE, 2015).
